A selection: hits, their analogues and other compounds. The true share with any hit is near 7.5%.
HCMV antiviral = inhibitors of human cytomegalovirus; 410,000 tested, 4.5% active; activity change, negative = inhibition, % at 57.5 µM; AID 1259415; HFF cells, HCMV-luciferase reporter, 72 h; hits give low values; in the data active means activity change below about -60%; inconclusive means no clear call, values can overlap the other calls; inactive means above about -39%
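Screen run at 2 compound doses on HFFs infected with reporter HCMV, MOI 1 PFU/cell. Luciferase activity from cell lysates at 72 h post infection gave inhibition relative to buffer-only and Salinomycin wells.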
HCV inh = blocks hepatitis C virus; Huh7.5.1 HCVcc-Cre infection, luciferase reporter, 44 h; Potency, µM (highest dose often 41.8 µM), inactives show at the highest dose activity change, negative = inhibition, hits mostly inhibitors; 340,000 tested, 3.4% active; AID 651820; further: potency means the concentration at half of the fitted maximal effect
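Cells (1,000/well) were plated 4 h before compound, then infected with HCVcc-Cre virus (~0.5 moi). After 44 h further culture, infection was read as luciferase luminescence following a 15 min substrate incubation at room temperature.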
FBPA Giardia inh = Giardia lamblia aldolase inhibition. A8B2U2. purified Giardia FBPA. Potency, µM (titrated, usually from 59.6 µM), inactives show top-dose activity, negative = inhibition, usual class: inhibitors. 290,000 tested, 0.71% active. AID 2451; further: potency means the concentration at half of the fitted maximal effect; nearly all actives have a fitted effect of over 55% in size
Target sequence (A8B2U2 whole entry, looked up): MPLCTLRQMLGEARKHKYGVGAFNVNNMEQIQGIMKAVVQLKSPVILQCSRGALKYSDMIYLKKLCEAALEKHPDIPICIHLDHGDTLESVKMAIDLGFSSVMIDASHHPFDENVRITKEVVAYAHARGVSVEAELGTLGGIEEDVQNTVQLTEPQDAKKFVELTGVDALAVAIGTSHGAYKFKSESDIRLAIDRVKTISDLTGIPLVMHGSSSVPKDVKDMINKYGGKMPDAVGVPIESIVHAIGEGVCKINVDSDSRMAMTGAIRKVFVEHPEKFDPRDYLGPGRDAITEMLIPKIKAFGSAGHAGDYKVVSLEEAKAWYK
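40 nM FBPA preincubated 10 min at RT with compound (up to 57.5 uM final), then substrate plus GAPDH/TPI/NAD/arsenate coupling and diaphorase/resazurin added. Fluorescence read after 20 min at RT, 525/598 nm.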
VACV Venus inh = vaccinia inhibition (Venus reporter) | 330,000 tested, 0.46% active | Potency, µM (highest dose often 36.5 µM), for the others: top-dose activity change, negative = inhibition, usual class: inhibitors | AID 720580 | Vaccinia virus Venus reporter expression, fluorescence; calls by dose curve; tested in A549 cells; further: potency means the concentration at half of the fitted maximal effect; nearly all actives have a fitted effect of over 30% in size
Vaccinia mCherry = vaccinia inhibition (mCherry reporter); Vaccinia virus mCherry reporter infection, fluorescence; Potency, µM (highest dose often 36.5 µM), inactives show at the highest dose activity change, negative = inhibition, hits mostly inhibitors; 310,000 tested, 0.63% active; calls by dose curve; tested in A549 cells; further: potency means the concentration at half of the fitted maximal effect; nearly all actives have a fitted effect of over 35% in size
FMDV antiviral = foot and mouth disease virus antiviral activity. FMDV antiviral cell-based qHTS. Potency, µM (highest dose often 57.9 µM), without a hit: top-dose activity change, negative = inhibition, hits mostly inhibitors. 410,000 tested, 1.2% active; calls by dose curve; tested in HEK293T cells; further: read-out not given here; potency means the concentration at half of the fitted maximal effect; nearly all actives have a fitted effect of over 45% in size
Numbers without * were called inactive; i = inactive; ? = inconclusive; · = not tested or not shown; ! = not confirmed by another sample; [ ] = another dose, or the depositor's remark. Unless noted, the call rests on the fitted dose curve; in most records, active means well fitted curve in the direction sought with a large enough effect; inconclusive means small, poorly fitted or top-dose-only effect, or another doubt; inactive means no such curve, though single readings can be large; an effect the other way counts as inactive or inconclusive. On the % scale 0 is the no-effect control and ±100 the full control effect.

SMILES | HCMV antiviral | HCV inh | FBPA Giardia inh | VACV Venus inh | Vaccinia mCherry | FMDV antiviral
O=C(Nc1ccc(Br)cc1)c1cccc(S(=O)(=O)N2CCc3ccccc32)c1 | -61* | · | · | -22% | ? | ?
COc1ccc(OC)c(/C=C2\NC(=O)NC2=O)c1 | -81* | 2% | -1% | · | · | -19%
COc1ccccc1CNC(=O)C1CCN(Cc2nc(-c3ccc(OC)c(OC)c3)oc2C)CC1 | 3 | · | · | -4% | -1% | -1%
COCc1ccc(C(=O)N2CCOc3ccc(CN4CCN(c5ccc(F)cc5)CC4)cc3C2)o1 | · | · | · | -31% | -5% | ?
COCCN=C1N[C@@H](c2ccc(Br)cc2)C(C(=O)OC)=C(C)N1Cc1ccccc1 | -25 | 3.5µM* | -1% | ? | -10% | -26%
Cc1c(NC(=O)Nc2ccc(Cl)c(C(F)(F)F)c2)c(=O)n(-c2ccccc2)n1C | -5 | · | · | -10% | -19% | 0%
O=C(OCCN1CCN(c2ncc(C(F)(F)F)cc2Cl)CC1)c1ccc(Cl)cc1 | -9 | 13% | -6% | 0% | -9% | -6%
CCOC(=O)c1c(C)nc2sc(C(=O)Nc3ccccc3)c(N)c2c1-c1ccc(OC)cc1 | · | 6.3µM* | -4% | ? | · | 0%
CC(=O)NC1CCCN(O)C(=O)/C=C(\C)CCOC(=O)C(NC(C)=O)CCCN(O)C(=O)/C=C(\C)CCOC(=O)C(NC(C)=O)CCCN(O)C(=O)/C=C(\C)CCOC1=O (stereo not given) | · | -23% | ? | -12% | -12% | 20µM*
COC(=O)[C@@H]1CCCN1C(=O)c1c(OC)cc(=O)n2c1CCN(Cc1ccc3c(c1)OCCO3)CC2 | · | · | · | -9% | -7% | -6%
CCC(=O)N1CCc2cc(Br)cc(S(=O)(=O)CCC(=O)NCCc3ccc(Cl)cc3)c21 | -21 | · | · | -5% | -13% | -6%
Cc1ccc(-c2nnc(Nc3cccc(O)c3)c3ccccc23)cc1S(=O)(=O)N1CCCCC1 | -74* | · | · | ? | ? | -22%
CC1(C)CC(=O)C([C@H]2C3=C(CC(C)(C)CC3=O)Oc3ccccc32)C(=O)C1 | · | · | 5% | · | · | -10%
Cc1cccc(N(CC(=O)NC2CCCC2)C(=O)c2cc3cc4cccc(C)c4nc3s2)c1C | -36 | ? | -1% | 2% | -3% | -6%
CCCCCCNc1c([N+](=O)[O-])cc(C)cc1[N+](=O)[O-] | -69* | 9% | · | · | · | -25%
CN(C)c1ccc(C(=O)/C=C/c2cccnc2)cc1 | -67* | -3% | -1% | · | · | -16%
Cc1cc(NC(=O)CCC(=O)N(c2ccccc2)C2(C(=O)NC3CCCCC3)CCCC2)no1 | -77* | ? | 4% | ? | -16% | -25%
Cc1ccc(/C=N/Nc2ccnc3cc(Cl)ccc23)c(C)c1 | -76* | 10µM* | -4% | · | · | 40µM*
N=c1c2c(-c3ccccc3)c(-c3ccccc3)n(Cc3ccco3)c2ncn1Cc1ccccc1 | -1 | -19% | 2% | -6% | -10% | -9%
CCC(c1nc2ccccc2[nH]1)n1c(=O)c(-c2cccnc2)nc2ccccc21 (stereo not given) | -17 | · | · | 2% | -12% | -12%
Cc1ccc2c(c1)-c1cc(C)nn1C(c1sccc1C)N2 (stereo not given) | ? | 4µM* | 0% | · | · | 13%
Cc1oc2c(c1C(=O)c1ccccc1)C(=O)C(=O)c1ccccc1-2 | -103* | 10µM* | 1.1µM* | ? | · | ?
COc1ccc(OCCNc2cc(N3CCOCC3)ccc2[N+](=O)[O-])cc1 | -3 | ? | 1% | ? | 11µM* | ?
C=CCS/C(N)=N\N=C\c1c(O)ccc2ccccc12 | 53 | 22µM* | -15% | · | · | 44%
COc1ccc(Cn2ccc3nc(C)c(C(=O)Nc4ccc(OC)cc4)cc3c2=O)cc1 | -11 | · | · | -8% | -13% | -22%
SMILES | HCMV antiviral | HCV inh | FBPA Giardia inh | VACV Venus inh | Vaccinia mCherry | FMDV antiviral
COc1ccc(C(C)=O)cc1COC(=O)Cc1cc(OC)c(OC)c(OC)c1 | -26 | -19% | 9% | 0% | i | -3%
COc1cccc(-c2nc(CS(=O)(=O)CC(=O)NC3CCCC3)c(C)o2)c1 | -21 | ? | 6% | -18% | -20% | ?
COC(=O)C(=C/C(C)=C/c1cccnc1)C(=O)OC | ? | -20% | -4% | -22% | -22% | 22µM*
O=C(C1CCN(S(=O)(=O)Cc2ccccc2)CC1)N1CCN(c2ccc(F)cc2)CC1 | 6 | · | · | -19% | -20% | -21%
C=CCSC1=C(C#N)C(c2ccccc2Cl)C(C(=O)c2cccs2)C(O)(C(F)(F)F)N1 (stereo not given) | -70* | ? | ? | -26% | -29% | -23%
CSc1cccc(NC(=O)CN(C)S(=O)(=O)c2cnc[nH]2)c1 | -2 | 8% | · | -9%[7.34 µM] | -12%[7.34 µM] | 5%
COc1ccc(NC(=O)c2cc(=O)c3ccc(C)c(C)c3o2)cc1Cl | 2 | · | · | -2% | -3% | -19%
C#CCn1cc(/C=N/NC(=O)COc2cccc3cccnc23)c2ccccc21 | 11 | 11% | -3% | -10% | -14% | -16%
Cn1cc(-c2cc3cnc(Nc4ccc5c(c4)OCO5)cc3n2C)cn1 | -7 | · | · | · | · | ·
COc1ccc(-c2cc(C(=O)OCC(=O)N3CCCC3)c3ccccc3n2)cc1 | 19 | ? | -7% | -29% | -4% | -3%
O=S(=O)(c1ccc2c(c1)OCCO2)N1CCN(CCc2ccccc2)CC1 | · | · | · | -11% | -14% | ·
Nn1c(SCC(=O)Nc2c(Cl)cccc2Cl)nncc1=O | -31 | 6% | · | 3% | -20% | -8%
Cc1cccc(OCC(=O)NCC(=O)N/N=C/c2cc(Br)cc(Br)c2O)c1 | -83* | ? | 19% | ? | ? | -2%
NC(=O)c1ccc(NC(=O)C#Cc2ccccc2)cc1 | -103* | ? | 0% | -29% | 7.1µM* | -6%
CCOC(=O)c1sc(NC(=O)c2cc(-c3ccccc3C)nc3ccccc23)c(C#N)c1C | -105* | 7.1µM* | 3% | ? | ? | ?
CCc1ccc(NC(=O)CN(C(=O)N2CCN(CC)CC2)S(=O)(=O)c2ccc(C)cc2)cc1 | -36 | 1%[8.37 µM] | · | 3% | -4% | -23%
COc1ccc(N2C(=O)CSC23C(=O)N(Cc2ccc(C)cc2)c2ccccc23)cc1Cl (stereo not given) | -23 | · | · | -3% | -16% | ?
CN(C)C(=O)CCC(=O)N1CCCC(C(=O)c2ccc(C(F)(F)F)cc2)C1 (stereo not given) | ? | 15% | 3% | -9% | -2% | 14%
COc1ccccc1-c1nnc(SCC(=O)Nc2nc(-c3ccccc3)cs2)n1C | -25 | ? | 7% | · | · | 32µM*

Assay outcomes as filed in PubChem BioAssay.
